CHRM1 antagonist – blocks human M1 muscarinic receptor | inhibition, % at 3 µM | CHO-K1 hM1, Fluo-8 calcium fluorescence, ACh EC80 antagonist | P11229 | 360,000 tested, 1.3% active;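 active means percent inhibition above its own plate's cutoff, namely the mean of that plate's compound wells plus 3 SD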;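 further: peak over basal fluorescence ratio during 140 s after agonist addition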
Target sequence (P11229 whole entry, looked up): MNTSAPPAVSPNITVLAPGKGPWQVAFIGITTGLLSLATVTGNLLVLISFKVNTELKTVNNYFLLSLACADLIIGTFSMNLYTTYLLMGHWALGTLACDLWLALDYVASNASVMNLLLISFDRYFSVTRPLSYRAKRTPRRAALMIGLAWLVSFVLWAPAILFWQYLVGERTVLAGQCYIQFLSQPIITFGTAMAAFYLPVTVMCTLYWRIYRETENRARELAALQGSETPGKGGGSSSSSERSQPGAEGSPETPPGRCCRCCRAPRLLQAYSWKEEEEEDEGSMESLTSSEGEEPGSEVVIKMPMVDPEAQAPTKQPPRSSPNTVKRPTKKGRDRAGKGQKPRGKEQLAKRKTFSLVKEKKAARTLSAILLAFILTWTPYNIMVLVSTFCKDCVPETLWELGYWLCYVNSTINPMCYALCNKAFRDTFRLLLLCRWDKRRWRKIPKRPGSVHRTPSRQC
M1 ag – activates human CHRM1 receptor; P11229; CHO-K1 hM1, Fluo-8 calcium fluorescence, agonist mode; 0% DMSO, 100% acetylcholine EC100; activation, % at 3 µM; 360,000 tested, 0.33% active; AID 588814;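 active means activation above the run's mean compound activation plus 3 SD, cut at about 16% in these data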;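 further: peak over basal fluorescence ratio within a 140 s kinetic read after compound addition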
CHRM1 PAM – human CHRM1 positive allosteric modulation; 360,000 tested, 0.088% active; CHO-K1 hM1, Fluo-8 calcium fluorescence, ACh EC20; 0% = ACh EC20, 100% = maximal ACh; activation, % at 3 µM; P11229; in the data active means activation above about 19%, passing the limit was not always enough
CHO-K1 Ca PAM – M1 PAM counterscreen hit in parental CHO-K1 cells; ATP EC20, Fluo-8 calcium fluorescence; 0% at ATP EC20, 100% at ATP max; activation, % at 3 µM; 360,000 tested, 0.02% active;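 active means activation above the run cutoff, the mean activation of all test compounds plus 3 SD, cut at about 40% in these data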;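 further: peak over basal fluorescence ratio in a 140 s read after ATP addition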
M1 ag parental – M1 agonist counterscreen hit in parental CHO-K1 cells. 360,000 tested, 0.48% active. activation, % at 3 µM. Fluo-8 calcium fluorescence; scaled to maximal ATP response, vehicle zero. AID 602248; in the data active means activation above about 15%;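 further: untransfected CHO-K1 host cells lacking M1 receptor as counterscreen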
CHO-K1 Ca antag – nonselective inhibitor or artifact in parental CHO-K1 cells; ATP-induced calcium, Fluo-8 fluorescence; inhibition, % at 3 µM; 360,000 tested, 0.6% active; AID 602250;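 active means inhibition above a per-plate cutoff, the plate's mean sample inhibition plus 3 SD, cut at about 24% in these data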
Hits are given with their value. A selection: hits, their analogues and other compounds. The true share with any hit is near 2.4%.

What do the screens show for `CCOc1ccc(-c2csc(/C(C#N)=C\c3ccc(O)c([N+](=O)[O-])c3)n2)cc1`?
CHRM1 antagonist: inactive; M1 ag: inactive; CHRM1 PAM: inactive; CHO-K1 Ca PAM: inactive; M1 ag parental: inactive; CHO-K1 Ca antag: inactive

How did OCCNc1nc(NCCC2=CCCCC2)nc(N2CCOCC2)n1 do in these assays?
CHRM1 antagonist: inactive; M1 ag: inactive; CHRM1 PAM: inactive; CHO-K1 Ca PAM: inactive; M1 ag parental: inactive; CHO-K1 Ca antag: 24

How did CN(c1ccccc1)S(=O)(=O)c1ccc(NC(=O)c2ccc(F)cc2)cc1 do in these assays?
CHRM1 antagonist: inactive; M1 ag: inactive; CHRM1 PAM: inactive; CHO-K1 Ca PAM: inactive; M1 ag parental: 19; CHO-K1 Ca antag: inactive

Results for C=CCNC(=O)c1ccc(CN2CCC(Cc3ccccc3)CC2)cc1 ?
CHRM1 antagonist: 74.0; M1 ag: inactive; CHRM1 PAM: inactive; CHO-K1 Ca PAM: inactive; M1 ag parental: inactive; CHO-K1 Ca antag: inactive

How did COCCCn1cc(CN2CC(N3CCN(CCO)CC3)CS2(=O)=O)nn1 (configuration not stated) do in these assays?
CHO-K1 Ca PAM: inactive; M1 ag parental: inactive; CHO-K1 Ca antag: inactive

How did O=c1c2ccccc2nc(SCc2cccc(F)c2)n1-c1cccc(S(=O)(=O)N2CCCC2)c1 do in these assays?
CHRM1 antagonist: inactive; M1 ag: inactive; CHRM1 PAM: inactive; CHO-K1 Ca PAM: inactive; M1 ag parental: inactive; CHO-K1 Ca antag: 27

Results for O=C(CN1CCCCCC1)NN(Cc1ccccc1)c1ccccc1 ?
CHRM1 antagonist: 55.8; M1 ag: inactive; CHRM1 PAM: inactive; CHO-K1 Ca PAM: inactive; M1 ag parental: inactive; CHO-K1 Ca antag: inactive

What do the screens show for `C=CCn1c(=O)c2ccccc2n2c(SCC(=O)NC)nnc12`?
CHRM1 antagonist: inactive; M1 ag: inactive; CHRM1 PAM: inactive; CHO-K1 Ca PAM: inactive; M1 ag parental: inactive; CHO-K1 Ca antag: inactive

Results for Cc1cccc(C)c1Nc1nc2ccccc2o1 ?
CHRM1 antagonist: inactive; M1 ag: inactive; CHRM1 PAM: inactive; CHO-K1 Ca PAM: inactive; M1 ag parental: inactive; CHO-K1 Ca antag: 25

What do the screens show for `OC(C#Cc1ccccc1)(c1ccccc1)c1ccccc1`?
CHRM1 antagonist: inactive; M1 ag: inactive; CHRM1 PAM: inactive; CHO-K1 Ca PAM: inactive; M1 ag parental: inactive; CHO-K1 Ca antag: inactive

How did COC(=O)CCN(C(=O)c1ccc(N2CCCC2)c([N+](=O)[O-])c1)c1ccccn1 do in these assays?
CHRM1 antagonist: inactive; M1 ag: inactive; CHRM1 PAM: inactive; CHO-K1 Ca PAM: inactive; M1 ag parental: inactive; CHO-K1 Ca antag: inactive

How did O=C(c1ccco1)N1CCN(Cc2csc(-c3ccccc3Cl)n2)CC1 do in these assays?
CHRM1 antagonist: inactive; M1 ag: inactive; CHRM1 PAM: inactive; CHO-K1 Ca PAM: inactive; M1 ag parental: inactive; CHO-K1 Ca antag: inactive

How did CN(C)CCC(Oc1ccccc1OCc1ccccc1)c1ccccc1 (configuration not stated) do in these assays?
CHRM1 antagonist: 46; M1 ag: inactive; CHRM1 PAM: inactive; CHO-K1 Ca PAM: inactive; M1 ag parental: inactive; CHO-K1 Ca antag: inactive

What do the screens show for `CC(C)COc1ccc(C(=O)Nc2cc(S(=O)(=O)N3CCOCC3)ccc2N2CCCC2)cc1`?
CHRM1 antagonist: inactive; M1 ag: inactive; CHRM1 PAM: inactive; CHO-K1 Ca PAM: inactive; M1 ag parental: inactive; CHO-K1 Ca antag: inactive

Results for CN1CCC(=C(c2ccccc2)c2ccc(Br)cc2)CC1 ?
CHRM1 antagonist: 54; M1 ag: inactive; CHRM1 PAM: inactive; CHO-K1 Ca PAM: inactive; M1 ag parental: 22; CHO-K1 Ca antag: inactive

Results for CCOC(=O)C1=C(C)N(CC(C)C)C(=O)/C1=C\c1ccc(OCC(=O)Nc2ccccc2)cc1 ?
CHRM1 antagonist: 34; M1 ag: inactive; CHRM1 PAM: inactive; CHO-K1 Ca PAM: inactive; M1 ag parental: inactive; CHO-K1 Ca antag: inactive

What do the screens show for `O=C(CSc1nn(-c2ccccc2)c(=S)s1)Nn1cnnc1`?
CHRM1 antagonist: inactive; M1 ag: inactive; CHRM1 PAM: inactive; CHO-K1 Ca PAM: inactive; M1 ag parental: inactive; CHO-K1 Ca antag: inactive

What do the screens show for `COCCN(Cc1nc2ccccc2c(=O)[nH]1)C(=O)COc1ccccc1-c1ccccc1`?
CHRM1 antagonist: inactive; M1 ag: inactive; CHRM1 PAM: inactive; CHO-K1 Ca PAM: inactive; M1 ag parental: inactive; CHO-K1 Ca antag: inactive

Compound activity as filed in PubChem.
